Measurements taken from PubChem BioAssay (NCI).
The panel holds about 83,000 compounds, 20% with a hit somewhere; the sample as a whole holds those more often.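 Method: cells in 96-well plates; compound added at one concentration; 48 h incubation; percent growth measured; values under 10 scored active.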 Unmarked numbers belong to inactive results. The source made the active and inactive calls.

Key:
Assay in all cases: NCI-60 one-dose screen, 48 h (100 = growth as untreated, 0 = no growth, -100 = all killed)
[1] = system: DU-145 prostate; details: 10 µM unless noted
[2] = system: K-562 leukemia; details: 10 µM unless noted
[3] = system: MALME-3M melanoma; details: 10 µM unless noted
[4] = system: MDA-MB-231 breast; details: 10 µM unless noted
[5] = system: RXF 393 renal; details: 10 µM unless noted
[6] = system: SF-268 CNS; details: 10 µM unless noted
[7] = system: SF-295 CNS; details: 10 µM unless noted
[8] = system: SF-539 CNS; details: 10 µM unless noted
[9] = system: UACC-257 melanoma; details: 10 µM unless noted
[10] = system: M14 melanoma; details: 10 µM unless noted
[11] = system: HCT-15 colon; details: 10 µM unless noted
[12] = system: HT29 colon; details: 10 µM unless noted
[13] = system: U251 CNS; details: 10 µM unless noted
[14] = system: PC-3 prostate; details: 10 µM unless noted
[15] = system: SK-MEL-5 melanoma; details: 10 µM unless noted
[16] = system: UACC-62 melanoma; details: 10 µM unless noted
[17] = system: LOX IMVI melanoma; details: 10 µM
[18] = system: SK-MEL-28 melanoma; details: 10 µM unless noted
[19] = system: SNB-75 CNS; details: 10 µM unless noted
[20] = system: SNB-19 CNS; details: 10 µM unless noted

Row | Structure (SMILES) | growth [1] | growth [2] | growth [3] | growth [4] | growth [5] | growth [6] | growth [7] | growth [8] | growth [9] | growth [10] | growth [11] | growth [12] | growth [13] | growth [14] | growth [15] | growth [16] | growth [17] | growth [18] | growth [19] | growth [20]
1 | Cc1sc(C(NC(=O)OCCn2c([N+](=O)[O-])cnc2C)C(F)(F)Cl)nc1-c1ccc(OC(F)(F)F)cc1 (stereo not given) | -70.4% (active) | 0.935% (active) | -75% (active) | -94.8% (active) | -88.6% (active) | -38.6% (active) | -98.8% (active) | -92.4% (active) | -73% (active) | -67.5% (active) | -92.5% (active) | -83.4% (active) | -85.7% (active) | -65.1% (active) | -99.5% (active) | -96.1% (active) | -98.3% (active) | -92.2% (active) |  | 
2 | CCCCOc1ccc(NC(=O)c2sc3nc(C)ccc3c2N)cc1 | 46.4% | 9.87% (active) | 23.3% |  | -20.7% (active) | 29.8% | -54% (active) | -99.7% (active) | 54.1% | 59.9% | 36.7% | 40.2% | 0.73% (active) | 36.8% | 3.73% (active) | 40% |  | 50.7% | -17.3% (active) | 0.979% (active)
3 | COc1ccc(NC(=O)c2sc3nc(C(C)C)ccc3c2N)cc1 | 78.9% | 50% | 83.4% |  | 89.2% | 99.7% | 72.3% | 84.1% | 88.7% | 93.4% | 69.5% | 73.6% | 84.6% | 71.7% | 44.6% | 85.6% |  | 94% | 104% | 91.4%
4 | CC1=C(C(=O)OCc2ccccc2)C(c2ccc(-n3cncn3)cc2)n2c(nc3ccccc32)N1 (stereo not given) | 67.7% | 14.3% | 50.9% |  | 52.2% | 71.5% | 19.9% | 38.3% | 51.5% | 50.5% | 33.1% | 24.7% | 63.4% | 43.3% | 39.7% | 16.2% |  | 66.5% | 47.9% | 66.9%
5 | CC(C)CCNC(=O)N/C(N)=N/c1nc2ccccc2s1 | 66.4% | 28.7% | 77.1% |  | 74.7% | 72% | 45.3% | 56.8% | 35.5% | 79.6% | 48.4% | 68.8% | 67.4% | 62.6% | 15.8% | 59.2% |  | 81.3% | 82.2% | 58.4%
6 | CC(=O)Nc1cccc(Nc2nc(N[C@H]3CCCc4ccccc43)c3ccccc3n2)c1 | 104% | 94.2% | 102% |  | 120% | 95.5% | 97.3% | 97.2% | 102% | 101% | 97.5% | 104% | 105% | 115% | 105% | 92% |  | 104% | 90.6% | 96.9%
7 | C=C1CC[C@@H]2[C@]3(C)COC(c4cn[nH]c4-c4ccccc4)O[C@@H]3CC[C@@]2(C)[C@@H]1C/C=C1/C(=O)OCC1O (stereo not given in full) | 5.39% (active) | -10.2% (active) | -81.2% (active) |  | -59.4% (active) | 36.5% | 50.2% | -74.8% (active) | 13.5% | -17.5% (active) | -81% (active) | -79% (active) | -18.6% (active) | 33.3% | -77.2% (active) | -12.7% (active) |  | -55.2% (active) | 105% | 45.3%
8 | O=C(O)c1cccc(-c2ccc(/C=N/NC(=O)c3[nH]c4ccc(Br)cc4c3-c3ccccc3)o2)c1 | 98.7% | 65.8% | 55.2% |  | 24.7% | 47.6% | 72.3% | 11.8% | 93.8% | 65.9% | 70.4% | 107% | 34.7% | 86.4% | 84.2% | 35.5% |  | 53.2% | 57.8% | 30.7%
9 | COc1cc(/C=C/C(=O)c2nnn(-c3ccc(Cl)cc3)c2C)cc(OC)c1OC | 17.3% | 3.43% (active) | 49% |  | 49.7% | 38.8% | 51.8% | 52% | 35.3% | 30.4% | 12.4% | 15.5% | 17.3% | 30.6% | 21.5% | 28.7% |  | 46.9% | 22.5% | 60.3%
10 | Cc1c(C(=O)NNC(=O)c2ccc(Cl)cc2)nnn1-c1ccc(Br)cc1 | 109% | 91.3% | 93.8% |  | 93.1% | 108% | 90.9% | 94.2% | 97.7% | 98.8% | 98.3% | 96.4% | 112% | 99.9% | 97.7% | 90.5% |  | 95.7% | 90.6% | 97%
11 | O=c1c2ccccc2nc(-c2ccccc2)n1/N=C/c1ccc2ccccc2c1 | 55.8% | 26.7% | 59% |  | 81.2% | 49.9% | 46.8% | 27.2% | 49.3% | 57.2% | 13.1% | 19.9% | 31.2% | 53.4% | 38.5% | 35.8% |  | 61.7% | 65.8% | 56.8%
12 | CC(=O)OC[C@@]1(C)C2CC[C@]3(C)C(CC=C4C5CC(C)(C)CC[C@]5(C(=O)Nc5ccc(C)cc5)CC[C@]43C)[C@@]2(C)C[C@@H](OC(C)=O)[C@@H]1OC(C)=O (stereo not given in full) | 49% | 21.6% | 60.6% | 66.1% | 82.2% | 57.4% | 31.2% | 43.1% | 23.9% | 51.9% | 35.1% | 30.6% | 40.7% | 34.3% | 7.75% (active) | 48.2% |  | 77.1% |  | 
13 | CNC(=O)c1cccc(NC(=O)c2ccc3c(c2)nnn3/C(C#N)=C/c2ccccn2)c1 | 21.7% | 0.0446% (active) | -97% (active) |  | -97.9% (active) | 24.4% | 84.3% | -72.8% (active) | -67.2% (active) | -73.6% (active) | -31.3% (active) | -84.4% (active) | -12.4% (active) | 2.89% (active) | -13.4% (active) | -86.6% (active) |  | -76.6% (active) | 73% | 71%
14 | CSc1ccc(NC(=O)c2ccc3nnn(/C(C#N)=C/c4ccccn4)c3c2)cc1 | -97.9% (active) | -5.65% (active) | -94.6% (active) |  | -98.6% (active) | -3.01% (active) | -73.3% (active) | -99.3% (active) | -76.9% (active) | -89.7% (active) | -66.3% (active) | -89.2% (active) | -81.6% (active) | -20.1% (active) | -99.7% (active) | -65.9% (active) |  | -72.6% (active) | 63.2% | -73.1% (active)
15 | N#Cc1ccc(C(=O)Nn2c(N)cc3ccccc3c2=O)cc1 | 115% | 89.6% | 77.9% |  | 104% | 106% | 99% | 90% | 99.5% | 94.5% | 103% | 103% | 98% | 94.6% | 99.4% | 86.1% |  | 104% | 111% | 94.6%
16 | O=C(C1=CNC(=S)NC1c1ccc(O)cc1)c1cc2ccccc2oc1=O (stereo not given) | 110% | 90.9% | 108% | 105% | 109% | 97.5% | 98.8% | 91.9% | 107% | 96.4% | 104% | 106% | 102% | 86.7% | 101% | 95.8% | 91.5% | 118% |  | 
17 | CSc1ccc(C(=O)Nc2ccc3nn(/C(C#N)=C/c4ccccn4)nc3c2)cc1 | -97% (active) | -1.86% (active) | -82.1% (active) |  | -94.6% (active) | -26.3% (active) | -49% (active) | -88.3% (active) | -67.6% (active) | -76.8% (active) | -70.1% (active) | -88.6% (active) | -84.1% (active) | -28% (active) | -54.9% (active) | -91.2% (active) |  | -83.5% (active) | 33.1% | -70.9% (active)
